{
  "source": "PubChem BioAssay (EPA / NIEHS)",
  "note": "Records with an inconclusive call do not appear. The source made the active and inactive calls. Rule for the calls: active = hit-call score of the fitted dose curve at least 0.9, where 1 is the maximum; inconclusive = response in the unintended direction; inactive = score below 0.9.",
  "data": [
    {"molecular_target": "Cellular tumor antigen p53 (Homo sapiens) (UniProt P04637)", "sequence (P04637 whole entry, looked up)": "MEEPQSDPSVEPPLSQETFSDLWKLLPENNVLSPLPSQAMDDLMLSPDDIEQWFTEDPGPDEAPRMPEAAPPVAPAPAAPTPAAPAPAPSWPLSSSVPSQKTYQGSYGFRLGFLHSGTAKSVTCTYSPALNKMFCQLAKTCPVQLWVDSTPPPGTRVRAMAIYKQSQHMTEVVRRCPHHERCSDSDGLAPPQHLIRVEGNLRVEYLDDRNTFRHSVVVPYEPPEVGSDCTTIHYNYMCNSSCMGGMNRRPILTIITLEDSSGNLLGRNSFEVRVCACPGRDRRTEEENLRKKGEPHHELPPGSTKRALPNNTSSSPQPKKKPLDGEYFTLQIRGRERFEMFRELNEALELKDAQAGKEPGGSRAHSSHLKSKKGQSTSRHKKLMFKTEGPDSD", "experiment": "TOX21_p53_BLA_p4_ratio: Tox21 HCT-116 p53 Agonism Beta-lactamase Assay, Ratio, Phase 4 (AID 2283601)", "summary_of_the_method": "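Signal is the blue/green (460nm/530nm) ratio of cleaved versus uncleaved CCF4-AM substrate, read after 2 h substrate loading. Cells were HCT116 carrying the p53-responsive beta-lactamase reporter, dosed 16 h at 37C, 5% CO2; CellTiter-Glo measured in parallel.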", "values": [
      {"compound": "CCCCN(CCCC)C(=O)N(CCCC)CCCC", "outcome": "inactive"},
      {"compound": "C=CCOC(=O)CCCCCC", "outcome": "inactive"},
      {"compound": "CCC1(c2ccccc2)C(=O)NCNC1=O", "outcome": "inactive"},
      {"compound": "CCCCC(CC)C(=O)OC(C)C", "note": "(centres undefined)", "outcome": "inactive"},
      {"compound": "O=C(O)CNc1ccccc1", "outcome": "inactive"},
      {"compound": "CN1CCOCC1", "outcome": "inactive"},
      {"compound": "CC(C)(C)c1ccc(C(=O)O)cc1", "outcome": "inactive"},
      {"compound": "CCOC(=O)C1OC1c1ccccc1", "note": "(centres undefined)", "outcome": "inactive"},
      {"compound": "Cc1c(C2(c3cc(Br)c(O)c(Br)c3C)OS(=O)(=O)c3ccccc32)cc(Br)c(O)c1Br", "outcome": "inactive"},
      {"compound": "CCCC(C)C(O)CC", "note": "(centres undefined)", "outcome": "inactive"},
      {"compound": "C[C@@H]1CCN(C(=O)[C@H](CCCN=C(N)N)NS(=O)(=O)c2cccc3c2NC[C@H](C)C3)[C@@H](C(=O)O)C1", "outcome": "inactive"},
      {"compound": "C=C(C)C(=O)OCCOCCOCCOCCOC(=O)C(=C)C", "outcome": "inactive"},
      {"compound": "C=COCCOCCOC=C", "outcome": "inactive"},
      {"compound": "O=CCc1ccccc1", "outcome": "inactive"},
      {"compound": "COc1ccc(N)c([N+](=O)[O-])c1", "outcome": "inactive"},
      {"compound": "CCCCCCCCCCCCCCN(CCO)CCO", "outcome": "inactive"},
      {"compound": "CC1(C)O[C@@H]2[C@@H](CO[C@@]3(COS(N)(=O)=O)OC(C)(C)O[C@@H]23)O1", "outcome": "inactive"},
      {"compound": "CC(=O)O[C@@H]1CC2CCC1(C)C2(C)C", "note": "(some centres undefined)", "outcome": "inactive"},
      {"compound": "FC(F)(F)COCC(F)(F)F", "outcome": "inactive"},
      {"compound": "CCCC(=O)C(CC)Sc1ccoc1C", "note": "(centres undefined)", "outcome": "inactive"},
      {"compound": "CCCCCCCCN1CCCC1=O", "outcome": "inactive"},
      {"compound": "N#Cc1cscn1", "outcome": "inactive"},
      {"compound": "C=C(C)C(=O)OCCOCCOCCOC(=O)C(=C)C", "outcome": "inactive"},
      {"compound": "NCC1CCCC(CN)C1", "note": "(centres undefined)", "outcome": "inactive"}
    ]}
  ]
}
